Screens: PubChem BioAssay, The Scripps Research Institute Molecular Screening Center
An excerpt weighted towards active compounds, which were near 0.83% of everything screened.
LRH-1 inv ag – inverse agonists of human LRH-1 (NR5A2); O00482; 360,000 compounds, 0.13% hits; HEK293T StAR-luciferase reporter, LRH-1 transfected, 24 h; inhibition, % at 3.6 µM; AID 602396;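 active = inhibition above the mean inhibition of all tested compounds plus 3 SD, cut at about 73% in these data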;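 also: 0% = DMSO wells and 100% = reporter-only cells lacking LRH-1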
Target sequence (O00482 whole entry, looked up): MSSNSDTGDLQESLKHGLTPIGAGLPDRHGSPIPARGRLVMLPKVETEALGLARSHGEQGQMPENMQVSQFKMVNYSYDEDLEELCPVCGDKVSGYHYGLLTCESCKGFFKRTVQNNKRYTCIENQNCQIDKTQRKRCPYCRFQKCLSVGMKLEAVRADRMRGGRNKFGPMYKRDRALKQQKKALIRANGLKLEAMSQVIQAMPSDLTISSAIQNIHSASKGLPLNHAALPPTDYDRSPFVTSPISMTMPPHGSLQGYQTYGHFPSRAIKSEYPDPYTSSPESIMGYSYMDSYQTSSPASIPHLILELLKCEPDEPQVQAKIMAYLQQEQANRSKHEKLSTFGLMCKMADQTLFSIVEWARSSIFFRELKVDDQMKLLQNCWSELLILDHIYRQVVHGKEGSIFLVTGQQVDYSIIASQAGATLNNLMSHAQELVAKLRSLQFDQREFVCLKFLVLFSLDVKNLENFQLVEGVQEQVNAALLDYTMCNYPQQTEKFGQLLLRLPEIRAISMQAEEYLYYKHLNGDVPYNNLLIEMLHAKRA
NCOA2 inhibitor – human SRC2 (NCOA2) inhibition; 370,000 compounds, 0.17% hits; Q15596; inhibition, % at 9 µM; HEK293 GAL4-SRC2 luciferase reporter, luminescence;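 active = inhibition above the mean inhibition of all tested compounds plus 3 SD, set per campaign, cut at about 52% in these data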;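 also: 0% = DMSO treated cells and 100% = cells given Gossypol at 36 µM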
NR2F2 inh – NR2F2 (human) inhibition, primary screen. HEK293T NGFI-A luciferase reporter, luminescence. 370,000 compounds, 0.7% hits. inhibition, % at 8.6 µM. AID 686940. P24468;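 active = inhibition above a per-plate cutoff, mean inhibition of test wells between control levels plus 3 SD, cut at about 38% in these data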;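 also: cells cotransfected with COUP-TFII expression vector driving the NGFI-A reporter; 0% = median of COUP-TF2 test wells and 100% = reporter-only cells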
NCOA1 inh – inhibits human SRC1 coactivator | Q15788 | HEK293 GAL4-SRC1 luciferase reporter, luminescence | inhibition, % at 3.6 µM | 360,000 compounds, 0.12% hits | AID 588354;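 active = inhibition above the campaign mean plus 3 SD, with each screening campaign given its own cutoff, cut at about 60% in these data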;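 also: 0% = DMSO treated cells and 100% = gossypol at 36 µM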
SRC3 inh – inhibitors of human steroid receptor coactivator 3 (SRC3). Q9Y6Q9. HEK293 GAL4-SRC3 luciferase reporter, luminescence. inhibition, % at 3.6 µM. 360,000 compounds, 0.17% hits;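 active = inhibition above a per-campaign cutoff, the mean of all compounds plus 3 SD, cut at about 60% in these data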;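 also: 0% = DMSO-treated cells and 100% = gossypol-treated cells at 36 µM; higher means less SRC3-driven luciferase light from the GAL4 reporter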
VP16 Luc counter – counter-screen for COUP-TFII antagonists: inhibitors of VP16; shares compounds with NR2F2 inh; HEK293 Gal4-VP16 luciferase reporter, luminescence; inhibition, % at 8.5 µM; 2,500 compounds, 25% hits; in the data active = inhibition above about 13%
COUP-TFII conf – COUP-TFII (NR2F2) inhibition, confirmation assay | shares compounds with NR2F2 inh | HEK293 NGFI-A luciferase reporter, luminescence | inhibition, % at 8.5 µM | 2,500 compounds, 45% hits | AID 687008;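 active = mean inhibition over three repeats above a set limit taken from the earlier primary screen, cut at about 38% in these data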;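 also: 100% = cells given the luciferase reporter alone without the COUP-TF2 vector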
Starred values were filed as active, the others as inactive; · = no result shown.

SMILES	LRH-1 inv ag	NCOA2 inhibitor	NR2F2 inh	NCOA1 inh	SRC3 inh	VP16 Luc counter	COUP-TFII conf
O=C(/C=C/c1ccccc1)CCN1CCOCC1	-14.9	-7.7	-5.8	-41.3	-4.3	·	·
CN1/C(=C\P(=O)(N(C)C)N(C)C)C(C)(C)c2ccccc21	25.8	5.0	45.6*	4.2	11.5	-5.9	-0.2
COc1cccc(CO[C@H]2C=C[C@@H](c3ccccc3)O[C@@H]2COC(C)=O)c1	·	7.2	-2.7	·	·	·	·
Cc1ccccc1CN1CCCCC(NC(=O)c2ccc(COc3ccccc3)cc2)C1=O (stereo unspecified)	·	24.7	67.8*	·	·	1.0	49.2*
COc1ccccc1-c1noc(CCCC(=O)NC2CCCC2)n1	12.6	-10.0	-0.1	-5.7	-5.3	·	·
CCN1C/C(=C/c2ccc(OC)c(O)c2)C(=O)/C(=C/c2ccc(OC)c(O)c2)C1	21.4	0.5	-10.1	-5.0	-0.6	·	·
CCOc1ccc2nc(NC(=O)c3ccccn3)sc2c1	-96.5	-56.0	6.2	-109.5	-69.0	·	·
COc1ccc(OC)c(NC(=O)CCC(=O)Oc2ccc(C)cc2)c1	11.1	-14.9	38.9*	-0.4	5.9	-5.8	0.4
c1ccc2sc(SCSc3nc4ccccc4s3)nc2c1	-45.1	-23.0	7.7	-51.4	0.9	·	·
Cc1cc(=O)oc2c(C(=O)/C=C/c3ccccc3)c(O)ccc12	15.1	5.9	5.6	-24.1	-11.5	·	·
Cc1cc(C(=O)NC2CCCc3c2cnn3-c2cccc(C)c2C)n(C)n1 (stereo unspecified)	43.7	14.1	66.5*	12.3	19.7	7.5	68.1*
O=C(Nc1cccc(Br)c1)OC1CC2CC1[C@H]1CCCCN1C2 (stereo partly specified)	·	-1.7	11.0	·	·	·	·
C[C@H](O)[C@@H]1CN2CCc3c([nH]c4cccc(-c5ccc6c(c5)OCO6)c34)[C@@H]2C[C@@H]1N(C)C(=O)c1ccco1	·	-23.2	8.2	·	·	·	·
Cc1ccc(Cn2cc(COC(=O)NCCc3c[nH]c4ccccc34)nn2)cc1	·	-8.2	-16.2	·	·	·	·
COCC1CCN(C(=O)c2cc(COc3cccc4cnccc34)on2)CC1	24.5	37.5	53.0*	23.8	43.3	-3.9	36.6
CN(C)Cc1cn(-c2cccc(-c3noc4c3C(=O)N(CC(=O)N3CCOCC3)CC4)c2)nn1	·	-1.6	1.9	·	·	·	·
COc1ccc(NS(=O)(=O)c2cccc(NC(=O)c3ccc(Cl)nc3)c2)cc1	49.4	7.0	75.2*	23.1	10.5	3.1	65.9*
Cc1ccc(-c2noc(CCCC(=O)NC3CCCC3)n2)cc1	18.6	53.0*	48.1*	5.0	29.4	15.7*	14.8
CCOC(=O)CC[C@@H]1CC[C@]2(CCCN(S(=O)(=O)C3CCCCC3)C2)O1	·	7.2	-6.2	·	·	·	·
Cc1cc(O)c(Sc2ncn[nH]2)cc1NS(=O)(=O)c1ccc(Cl)cc1	-22.1	13.6	-9.9	12.3	16.6	·	·
c1ccc(CCNc2ncnc3ccccc23)cc1	-53.7	14.9	56.8*	-22.0	11.2	-148.7	29.0
CCc1ccccc1NC(=O)[C@@H]1CCCN1S(=O)(=O)c1cccc2cccnc12	·	·	-10.0	·	·	·	·
CN(C)c1cc[n+](Cc2c(Cl)cccc2Cl)cc1	45.9	-0.1	47.0*	5.7	22.6	4.8	34.0
COc1cc(C(C)=O)ccc1OCC(=O)Nc1ccc(C)c(S(=O)(=O)N2CCCCCC2)c1	15.5	19.9	47.2*	4.2	26.5	-6.4	19.7
Cc1c(CC(=O)NCCCC(=O)O)c(=O)oc2cc3c(cc12)CCC(C)(C)O3	40.1	74.7*	51.1*	25.0	40.7	61.0*	37.1
SMILES	LRH-1 inv ag	NCOA2 inhibitor	NR2F2 inh	NCOA1 inh	SRC3 inh	VP16 Luc counter	COUP-TFII conf
N#Cc1cc([N+](=O)[O-])ccc1N1CCN(c2ccccc2O)CC1	-39.6	-5.0	-10.0	-18.4	-7.7	·	·
Cc1ccc(NC(=O)COc2ccc(N(C)C(=O)C(C)(C)C)cc2)cc1S(=O)(=O)N1CCCCC1	25.1	15.0	74.3*	10.3	9.6	3.3	53.9*
C=CCc1cccc2cc(C(=O)Nc3ccccc3C(=O)O)c(=O)oc12	6.2	-0.1	40.7*	-2.6	27.5	-8.2	47.0*
CC(CC(=O)Nc1ccc(Cl)c(S(=O)(=O)N2CCOCC2)c1)c1ccccc1 (stereo unspecified)	22.1	29.1	63.0*	28.7	17.5	3.5	51.3*
O=C(c1ccc(Cl)c(Cl)c1)N1CCN(c2ccnc3cc(Cl)ccc23)CC1	·	·	54.0*	·	·	9.8	21.6
COc1ccc(/C=C2\SC(=O)N(CCCC(=O)Nc3ccc(C(=O)O)cc3)C2=O)cc1	74.2*	90.7*	97.7*	72.7*	72.7*	83.4*	96.0*
CCOC(=O)[C@]12CCCCC/C=C\1N(CCc1ccc(Cl)cc1)C(=O)[C@H]2CC(=O)NCC1CCCCC1	·	-3.0	-4.8	·	·	·	·
CC(C)N1Cc2nnn(Cc3ccccc3)c2-c2cc(F)ccc2S1(=O)=O	·	30.9	-18.2	·	·	·	·
O=C(NC1CCCCN(Cc2ccc(Cl)cc2)C1=O)c1ccc(COc2ccccc2)cc1 (stereo unspecified)	·	28.9	53.0*	·	·	-1.1	12.0
COc1ccc(OC)c(NC(=O)C(C)OC(=O)c2cc3ccccc3[nH]2)c1 (stereo unspecified)	34.1	34.3	5.8	-16.0	4.6	·	·
COc1ccc(NC(=O)CSc2nnc(-c3cccc(O)c3)o2)cc1	21.7	-10.9	-9.7	4.0	4.0	·	·
COCC1CCN(C(=O)c2cc(COc3ccc4ncccc4c3)on2)CC1	34.5	16.1	19.2	17.7	26.8	·	·
COc1ccc2nc(-c3ccccn3)[nH]c2c1	-137.7	-40.3	-45.0	-87.1	-86.8	·	·
CCc1cc(-c2nnn(CCC3COCCO3)c2CC)ccc1-c1cn(Cc2ccccc2)nn1 (stereo unspecified)	31.1	25.8	66.2*	8.6	-2.2	-19.5	34.0
COc1cc(C=C2CCCC(=Cc3ccc(OCC4CO4)c(OC)c3)C2=O)ccc1OCC1CO1 (stereo unspecified)	-20.1	11.6	68.5*	26.9	31.4	25.2*	69.5*
CCC(CO)Nc1cccc2c1S(=O)(=O)N(Cc1cn(Cc3cccc(F)c3)nn1)Cc1ccccc1O2 (stereo unspecified)	·	21.2	-10.6	·	·	·	·
CCOc1ccc(CN2CCN(C(=O)c3cccc4ccccc34)CC2)cc1	15.6	14.7	59.2*	10.9	12.5	3.4	34.8
